A selection: hits, their analogues and other compounds. The true share with any hit is near 3%.
IMPase inh = qHTS Assay for Identifying the Cell-Membrane Permeable IMPase Inhibitors. CHO-M1 cells, IP1 accumulation, HTRF TR-FRET ratio. inhibition (IP1 accumulation), % at 46.1 µM. 120,000 tested, under 10 active. AID 901, 2007; active means well fitted curve in the direction sought with a large enough effect in the signal ratio, not every such curve was filed as active; inconclusive means small, poorly fitted or top-dose-only effect, or a change in a side signal; inactive means no such curve, though single readings can be large or run the other way; the % refers to the signal ratio;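 further: cells stimulated with carbachol in lithium chloride buffer; plate controls were DMSO basal wells for no effect and reference inhibitor wells for full effect; higher means more IMPase inhibition seen as more IP1 and lower FRET ratio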
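Cellular IMPase inhibition is scored as a rise in cytosolic IP1, detected by competitive TR-FRET between d2-labelled IP1 and a europium anti-IP1 antibody. M1-expressing CHO cells were stimulated with carbachol for 30 min at 37C, with lithium (50 mM LiCl) present in the buffer.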
ALOX12 inhib = qHTS Assay for Inhibitors of 12-hLO (12-human lipoxygenase); Polyunsaturated fatty acid lipoxygenase ALOX12 (Homo sapiens), P18054; purified 12-hLO, xylenol orange hydroperoxide absorbance; Potency, µM (titrated, usually from 57.1 µM), for inactives: at the highest dose activity change, negative = inhibition, hits mostly inhibitors; 150,000 compounds, 0.12% hits; AID 1452, 2008; further: potency means the concentration at half of the fitted maximal effect; nearly all actives have a fitted effect of over 55% in size
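Xylenol orange chromogenic assay: hydroperoxide from 12hLO oxidises Fe(II), giving red-shifted Fe(III)-XO absorbance. Conditions: 150 nM enzyme, 40 uM arachidonic acid, 25 mM Hepes pH 7.0, 0.01% Triton X-100, 30 min, room temperature.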
PNC inhibitor = High Content Assay for Compounds that inhibit the Assembly of the Perinucleolar Compartment; PC3M PTB-GFP, PNC prevalence imaging, 16 h; hits give low values; 140,000 compounds, 3.1% hits; activity change (PNC), negative = inhibition, % at 10 µM;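 active means readout at or below -70, meaning at least 70% loss of cells showing the perinucleolar compartment, a nuclear body marking cancer cells; inconclusive means readout between -30 and a set limit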;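 further: plate controls were DMSO wells for no effect and camptothecin positive control wells for full effect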
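Read-out is percentage of cells bearing a perinucleolar compartment, from automated 20x imaging of fixed, Hoechst-stained PC3M PTB-GFP cells. Cells were seeded 4 h, then exposed 16 h to compound (23 nl of library stock) in duplicate plates.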
15-hLO-2 inh = qHTS Assay for Inhibitors of 15-hLO-2 (15-human lipoxygenase 2); purified 15hLO-2, xylenol orange hydroperoxide absorbance; Potency, µM (doses to about 57.1 µM), inactives show at the highest dose activity change, negative = inhibition, hits mostly inhibitors; 110,000 compounds, 0.56% hits; AID 881, 2007; further: potency means the concentration at half of the fitted maximal effect; nearly all actives have a fitted effect of over 60% in size
Target sequence (O15296 whole entry, looked up): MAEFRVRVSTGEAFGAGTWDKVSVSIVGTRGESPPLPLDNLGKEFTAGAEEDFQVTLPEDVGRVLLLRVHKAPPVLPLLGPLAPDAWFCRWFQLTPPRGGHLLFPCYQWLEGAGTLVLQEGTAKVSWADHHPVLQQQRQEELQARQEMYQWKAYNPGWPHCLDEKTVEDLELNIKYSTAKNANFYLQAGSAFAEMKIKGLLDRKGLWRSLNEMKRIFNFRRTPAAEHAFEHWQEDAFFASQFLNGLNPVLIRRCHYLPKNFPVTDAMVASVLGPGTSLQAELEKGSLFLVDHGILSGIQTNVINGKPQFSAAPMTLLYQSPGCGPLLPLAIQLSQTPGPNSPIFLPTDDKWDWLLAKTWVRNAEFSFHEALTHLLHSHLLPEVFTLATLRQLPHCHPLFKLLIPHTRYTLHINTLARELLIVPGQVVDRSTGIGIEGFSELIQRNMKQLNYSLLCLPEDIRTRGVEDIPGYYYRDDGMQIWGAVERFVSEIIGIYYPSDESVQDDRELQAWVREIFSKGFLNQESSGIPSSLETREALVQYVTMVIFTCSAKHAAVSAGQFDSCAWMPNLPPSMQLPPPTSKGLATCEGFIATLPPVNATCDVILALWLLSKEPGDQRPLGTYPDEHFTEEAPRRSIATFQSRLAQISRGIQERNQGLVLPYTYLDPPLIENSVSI
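Purified human 15hLO-2 (50 nM final) preincubated with compounds 15 min at room temperature in 25 mM Hepes pH 7.5, 0.01% Triton X-100, then 45 uM arachidonic acid added for 90 min; hydroperoxide detected via ferrous/xylenol orange, 573/405 nm absorbance ratio.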
An asterisk follows results filed as active; ? = inconclusive; . = no result given; ! = not active in a repeat; [ ] = another dose, or the depositor's remark. Unless noted, the call rests on the fitted dose curve; in most records, active means well fitted curve in the direction sought with a large enough effect; inconclusive means small, poorly fitted or top-dose-only effect, or another doubt; inactive means no such curve, though single readings can be large; an effect the other way counts as inactive or inconclusive. Unless noted, on the % scale 0 is the no-effect control and ±100 the full control effect.

SMILES | IMPase inh | ALOX12 inhib | PNC inhibitor | 15-hLO-2 inh
COC(=O)CC[C@@H](C)[C@H]1CC[C@H]2[C@H]3CC[C@H]4C[C@@H]5CC[C@@]4(C)C3(O5)[C@@H](Br)[C@@H](Br)[C@@]12C | . | 4%[11.4 µM] | . | 4%[11.4 µM]
CNC(=O)NC(=O)COC(=O)c1ccc(-n2c(C)ccc2C)cc1 | 6 | -2% | -115* | .
O=C(COC(=O)c1ccccc1)Nc1cccc(S(=O)(=O)NC2=NCCCCC2)c1 | . | 4% | -23 | .
N#C/C(=C/c1ccc(N2CCOCC2)o1)c1ccc(Br)cc1 | -8 | ? | 30 | 10µM*
O=c1[nH]cc(F)c(=O)[nH]1 | -3 | 0% | -115* | 16%[0.0915 µM]
O=c1[nH]c(NCCO)nc2c1C1(CCCCC1)Cc1ccccc1-2 | 7 | -7% | 28 | -5%
Cc1nn(-c2ccccc2)c(C)c1/C=N/NC(=O)c1cc(-c2cccs2)[nH]n1 | 11 | -1% | -115* | .
COc1cccc(/C=C/C(=O)OCC(=O)c2cc(C)n(CC3CCCO3)c2C)c1OC (configuration not stated) | -7 | 2% | -1 | .
Cc1cccc(NC(=S)NC2CC3CCCC(C2)N3Cc2cccs2)c1C (configuration not stated) | 7 | -4% | 70 | -15%
CCCCCCCCCCCCCCCC(=O)OCC(O)C1OC(=O)C(O)=C1O (configuration not stated) | . | -1%[0.00818 µM] | . | 8.9µM*
CCCCc1nc2ccccc2n2c(-c3ccc(OC)cc3)c3c(=O)n(C)c(=O)n(C)c3c12 | 6 | . | . | .
O=C(Nc1ccc(N2CCN(C(=O)c3ccco3)CC2)c(Cl)c1)c1c(F)c(F)c(F)c(F)c1F | 3 | -5% | -16 | -2%[2.29 µM]
Cc1ccc(NC(=S)/N=C(\N)Nc2nc(C)c3ccccc3n2)cc1C | -3 | 5.6µM* | -6 | .
CC(C)COc1ccc(CSCCNC(=S)Nc2ccccc2)cc1 | 1 | 28µM* | 56 | 25µM*
CCc1cccc(CC)c1NC(=O)CSc1nc2ccc(N3C(=O)C4C(C3=O)[C@H]3C=C[C@@H]4C3)cc2s1 (some centres not stated) | 2 | -1% | -24 | .
COC(=O)N1C2=C(c3ccccc3[C@@H]1CC(=O)Nc1ccc3ccc4cccc5ccc1c3c45)[C@@H]1C(=O)N(c3ccccc3)C(=O)[C@@H]1[C@H](C)C2 | . | -15%[11.4 µM] | . | .
CC1(C)Cc2ccccc2-c2nnc(SCc3ccccc3)n21 | 11 | 7% | -7 | .
CCN(C1CCS(=O)(=O)C1)S(=O)(=O)c1cccs1 (configuration not stated) | 14 | 7% | -107* | -8%
O=S(=O)(c1ccc(Cl)cc1)n1ccc2cccnc21 | 0 | -3% | -100* | .
C=CCn1c(-c2ccccc2)c[nH]c1=S | -4 | -4% | -117* | ?
CNC(=O)C(=O)NCC1OCCCN1S(=O)(=O)c1cccs1 (configuration not stated) | . | 1% | 17 | .
O=C(CN1CCN(CC(=O)Nc2ccccc2Cl)CC1)Nc1ccc2c(c1)OCCO2 | 0 | -6% | -100* | -15%
CCNC(=S)Nc1ccc(OCC)cc1 | . | -1% | -86* | .
Cc1ccccc1OCCn1c(=N)n(C(C)C)c2ccccc21 | 8 | . | . | .
CCCCC[C@H](O)/C=C/C=C\C/C=C\CCCCCCC(=O)O | . | 1% | . | .
SMILES | IMPase inh | ALOX12 inhib | PNC inhibitor | 15-hLO-2 inh
COc1ccc(Cl)cc1NC(=O)C(C)N(C)Cc1cccc(Cl)c1Cl (configuration not stated) | 1 | 1% | -101* | .
O=C(Nc1ccc(NC(=O)c2ccco2)nc1)c1cccnc1 | 2 | 2% | -100* | .
Cc1cc(C)n2c(SCc3ccccc3Cl)nnc2n1 | 2 | 0% | 24 | 4%
COc1cc(N2CCCC2)c(OC)cc1/C=C(/C#N)c1cccc(F)c1 | -1 | -20% | -89* | ?
Cn1ccnc1SCC(=O)NC12CC3CC(CC(C3)C1)C2 | 7 | -1% | -127* | 5%
O=C(c1ccco1)N1CCN(C(c2cccs2)c2nnnn2C2CCCCC2)CC1 (configuration not stated) | -2 | 2% | 0 | -2%
COCC(=O)N1CCC[C@@]2(CCN(Cc3ccc(C#N)cc3)C2)C1 | . | 4% | . | -4%
Cc1ccccc1N=Nc1c(C)[nH]n(C(N)=S)c1=O | . | -2% | -113* | .
O=C(OC(C(=O)NC1CCCC1)c1ccccc1F)c1ccco1 (configuration not stated) | -4 | 3% | -139* | -6%
CCNc1nc(Oc2ccc(=O)n(-c3ccccc3)n2)nc(N(C)C)n1 | 2 | 2% | 62 | 3%
OC(CNc1nc2ccccc2s1)c1ccccc1 (configuration not stated) | -2 | -1% | -82* | 2%
Cc1cc(C(=O)COC(=O)c2ccc(O)cc2)c(C)n1CC1COc2ccccc2O1 (configuration not stated) | . | -3% | -81* | .
O=C(Nc1nnc(SCC(=O)N2CCOCC2)s1)c1ccccc1 | . | -1% | -89* | .
CCc1cccc(CC)c1NC(=O)COC(=O)CCc1cc(OC)c(OC)c(OC)c1 | 8 | 2% | -29 | .
COc1ccc(CN(C(=O)c2snc(C(N)=O)c2N)C(C(=O)NC(C)(C)C)c2ccco2)cc1 (configuration not stated) | 1 | -5% | -101* | -2%
CCOc1ccc(CNc2ccc(N3CCCC3)cc2)cc1 | 26 | -29% | 14 | 5µM*
CCCCCCN1C2=NCCN2c2ccccc21 | -7 | 4% | -107* | 13%
CN(C1CCS(=O)(=O)C1)S(=O)C12CC3CC(CC(C3)C1)C2 (configuration not stated) | -2 | -3% | -100* | .
CNS(=O)(=O)c1cccc(C(=O)Nc2cccc(Cl)c2)c1 | 0 | -3% | -94* | 2%
CCOc1cccc(-c2nnc3sc(-c4cccs4)nn23)c1 | -3 | 4% | -127* | -1%
COc1cc(C=NCC2OCCc3ccccc32)cc(OC)c1 (configuration not stated) | . | 4% | 38 | .
CCc1ccc2c(c1)N(C[C@H](C)CN(C)C)c1ccccc1S2 | . | 3%[11.4 µM] | . | 4%[11.4 µM]
OC(CNCc1ccco1)Cn1c2ccc(Br)cc2c2cc(Br)ccc21 (configuration not stated) | 0 | -5% | -12 | 39%
CCn1c2ccccc2c2nnc(NCCCO)nc21 | . | -3%[11.4 µM] | . | -8%[11.4 µM]
CCN(CC)c1ccc2cc(C=O)c(=O)oc2c1 | 18 | -19% | -5 | -17%
Cc1c(NC(=O)Nc2ccc(Cl)c(C(F)(F)F)c2)c(=O)n(-c2ccccc2)n1C | 1 | . | . | .
CCOc1cc(CNc2ccc(N3CCOCC3)cc2)cc(Br)c1OCC | . | ? | -113* | .

Compound activity as filed in PubChem BioAssay.
